This passage reports Potency and viability (% of DMSO) results from PubChem BioAssay (NCATS).

The nature of experiment [1]: Quantitative High-Throughput drug screen in 47 multiple myeloma cell lines against the NCATS MIPE library collection: Karpas620_DSMZ cell viability assay (AID 1918959). Further: nearly all actives have a fitted effect of over 30% in size. Further: potency means the concentration at half of the fitted maximal effect. The method, boiled down: (§1)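 Myeloma cell lines, 500 cells per well, exposed to MIPE 4.0 library compounds for 48 h at 37C, 5% CO2. Viability from ATP by CellTiter-Glo luminescence; normalised to DMSO (100%) and media-only (0%) wells.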

Experiment [2] can be described thus: Quantitative High-Throughput drug screen in 47 multiple myeloma cell lines against the NCATS MIPE library collection: KMM1_JCRB cell viability assay (AID 1918960). Further: nearly all actives have a fitted effect of over 30% in size. Further: potency means the concentration at half of the fitted maximal effect. The method, boiled down: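 ATP readout (CellTiter-Glo), 48 h drug incubation, 37 °C/5% CO2, 500 cells per well; normalisation to DMSO (100%) and media-only (0%) controls.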
A short description of experiment [3]: Quantitative High-Throughput drug screen in 47 multiple myeloma cell lines against the NCATS MIPE library collection: JJN3_DSMZ cell viability assay (AID 1918966; further: potency means the concentration at half of the fitted maximal effect; nearly all actives have a fitted effect of over 50% in size). The procedure, abridged: (§2)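 Relative luminescence from CellTiter-Glo served as the viability signal, referenced to DMSO-treated (100%) and cell-free medium (0%) controls. Treatment lasted 48 hours at 37C with 500 cells per well.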

Experiment [4] can be described thus: Quantitative High-Throughput drug screen in 47 multiple myeloma cell lines against the NCATS MIPE library collection: H1112_PLB cell viability assay (AID 1918967; further: nearly all actives have a fitted effect of over 30% in size; further: potency means the concentration at half of the fitted maximal effect). The procedure, abridged:
as §2

A short description of experiment [5]: Quantitative High-Throughput drug screen in 47 multiple myeloma cell lines against the NCATS MIPE library collection: KMS27_JCRB cell viability assay (AID 1918970). Further: nearly all actives have a fitted effect of over 30% in size. Further: potency means the concentration at half of the fitted maximal effect. The procedure, abridged:
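CellTiter-Glo luminescence after 48 h drug exposure at 37 °C; 500 cells/well, 1536-well format, pin-tool compound addition; DMSO = 100%, media-only = 0% viability.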

Experiment [6] in a line: Quantitative High-Throughput drug screen in 47 multiple myeloma cell lines against the NCATS MIPE library collection: KMS12PE_JCRB cell viability assay (AID 1918972). Further: nearly all actives have a fitted effect of over 30% in size. Further: potency means the concentration at half of the fitted maximal effect. The procedure, abridged:
as §1

A short description of experiment [7]: Quantitative High-Throughput drug screen in 47 multiple myeloma cell lines against the NCATS MIPE library collection: KMS26_JCRB cell viability assay (AID 1918975). Further: potency means the concentration at half of the fitted maximal effect; nearly all actives have a fitted effect of over 45% in size. The procedure, abridged:
as §2

The nature of experiment [8]: Quantitative High-Throughput drug screen in 47 multiple myeloma cell lines against the NCATS MIPE library collection: MMM1_PLB cell viability assay (AID 1918976). Further: potency means the concentration at half of the fitted maximal effect; nearly all actives have a fitted effect of over 35% in size. The method, boiled down: (§3)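 500 cells/well per myeloma line exposed to pinned MIPE 4.0 compounds for 48 h at 37 °C, 5% CO2. Viability read as ATP by CellTiter-Glo luminescence, normalised to DMSO-only (100%) and media-only (0%) wells.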

Experiment [9] in a line: Quantitative High-Throughput drug screen in 47 multiple myeloma cell lines against the NCATS MIPE library collection: MOLP8_DSMZ cell viability assay (AID 1918977). Further: nearly all actives have a fitted effect of over 45% in size. Further: potency means the concentration at half of the fitted maximal effect. The method, boiled down:
as §3

Experiment [10] is described as follows: Quantitative High-Throughput drug screen in 47 multiple myeloma cell lines against the NCATS MIPE library collection: NCIH929_DSMZ cell viability assay (AID 1918978). Further: nearly all actives have a fitted effect of over 35% in size. Further: potency means the concentration at half of the fitted maximal effect. The procedure, abridged:
as §3

Experiment [11] in a line: Quantitative High-Throughput drug screen in 47 multiple myeloma cell lines against the NCATS MIPE library collection: KHM11_PLB cell viability assay (AID 1918962). Further: nearly all actives have a fitted effect of over 35% in size. The procedure, abridged:
as §1

The nature of experiment [12]: Quantitative High-Throughput drug screen in 47 multiple myeloma cell lines against the NCATS MIPE library collection: Karpas25_ECACC cell viability assay (AID 1918968; further: nearly all actives have a fitted effect of over 35% in size; further: potency means the concentration at half of the fitted maximal effect). The procedure, abridged: as §2
Experiment [13] is described as follows: Quantitative High-Throughput drug screen in 47 multiple myeloma cell lines against the NCATS MIPE library collection: JIM3_ECACC cell viability assay (AID 1918963; further: nearly all actives have a fitted effect of over 35% in size; further: potency means the concentration at half of the fitted maximal effect). The procedure, abridged:
as §1

Experiment [14] can be described thus: Quantitative High-Throughput drug screen in 47 multiple myeloma cell lines against the NCATS MIPE library collection: INA6_PLB cell viability assay (AID 1918965; further: nearly all actives have a fitted effect of over 55% in size; further: potency means the concentration at half of the fitted maximal effect). The method, boiled down:
as §1

A short description of experiment [15]: Quantitative High-Throughput drug screen in 47 multiple myeloma cell lines against the NCATS MIPE library collection: KMS12BM_JCRB cell viability assay (AID 1918971). Further: nearly all actives have a fitted effect of over 35% in size. Further: potency means the concentration at half of the fitted maximal effect. The procedure, abridged: as §2
Experiment [16] in a line: Quantitative High-Throughput drug screen in 47 multiple myeloma cell lines against the NCATS MIPE library collection: KMS20_JCRB cell viability assay (AID 1918973). Further: potency means the concentration at half of the fitted maximal effect; nearly all actives have a fitted effect of over 45% in size. The method, boiled down:
as §2

A short description of experiment [17]: Quantitative High-Throughput drug screen in 47 multiple myeloma cell lines against the NCATS MIPE library collection: JIM1_ECACC cell viability assay (AID 1918964). The method, boiled down: as §2
A short description of experiment [18]: Quantitative High-Throughput drug screen in 47 multiple myeloma cell lines against the NCATS MIPE library collection: Karpas417_ECACC cell viability assay (AID 1918961). Further: potency means the concentration at half of the fitted maximal effect. Conditions: Karpas417 myeloma viability, CellTiter-Glo ATP luminescence, 48 h; viability (% of DMSO): at 45.8 µM (top of the series). The method, boiled down:
as §1

Experiment [19] in a line: Quantitative High-Throughput drug screen in 47 multiple myeloma cell lines against the NCATS MIPE library collection: KMS21BM_JCRB cell viability assay (AID 1918974). Further: potency means the concentration at half of the fitted maximal effect. Conditions: ATP luminescence, 48 h; viability: at 45.8 µM (top of the series) unless noted. The procedure, abridged: as §2

Records with an inconclusive call do not appear. Calls of active or inactive are those of the source. The call rests on the fitted dose curve; in most records, active means well fitted curve in the direction sought with a large enough effect; inconclusive means small, poorly fitted or top-dose-only effect, or another doubt; inactive means no such curve, though single readings can be large; an effect the other way counts as inactive or inconclusive.

As for `CC1(C)CCC(CN2CCN(c3ccc(C(=O)NS(=O)(=O)c4ccc(NCC5CCOCC5)c([N+](=O)[O-])c4)c(Oc4cnc5[nH]ccc5c4)c3)CC2)=C(c2ccc(Cl)cc2)C1`, the Potency in [1] was 0.332 µM (active); in [2] it was 8.33 µM (active); in [3], 20.9 µM (active); in experiment [4] it was 0.264 µM (active); in [5] it was 0.118 µM (active); in experiment [6] it was 0.0833 µM (active). For the same compound, the Potency in experiment [7] is 18.7 µM (active); in [8], 0.166 µM (active); in [9], 18.7 µM (active); in [10], 23.5 µM (active).

Turning to `COc1ccc(-n2c(C)c([N+](=O)[O-])c3ccc(O)cc32)cc1`, the Potency entry in experiment [1], in [2], in [11], in experiment [4] and in [9] was “inactive” throughout. The Potency in experiment [12] was 26.4 µM (active).

In the case of `CC(C)n1nc(-c2ccc3oc(N)nc3c2)c2c(N)ncnc21`, the Potency is 1.18 µM (active) in [1]; 0.0074 µM (active) in [13]; 0.0093 µM (active) in experiment [14]; 0.0074 µM (active) in experiment [3]; 0.0526 µM (active) in experiment [15]; 0.0418 µM (active) in experiment [16]. Moreover, the figures for the Potency in [7] and in experiment [8] were 0.132 µM (active) and 0.0026 µM (active), respectively.

Turning to `CC(C)(C(=O)NCC(F)(F)C(F)(F)F)C(=O)N[C@@H]1C(=O)Nc2ccccc2-c2ccccc21`, the Potency is 2.35 µM (active) in experiment [1]; 18.7 µM (active) in [2]; 18.7 µM (active) in [14]; 16.6 µM (active) in [4]; 1.32 µM (active) in experiment [5]; 16.6 µM (active) in [6]. In experiment [10], the Potency is 16.6 µM (active). Besides, the Potency entry in experiment [15] and in [9] was “inactive” each time.

For the compound `O=C(N[C@@H](c1ccccc1)[C@@H]1CCCCN1)c1cccc(C(F)(F)F)c1Cl`, the Potency result in [1], in [2], in experiment [17], in experiment [14] and in experiment [12] was “inactive” in each case. Moreover, the Potency in experiment [4] was 14.8 µM (active); in experiment [15], 7.43 µM (active); in [6], 23.5 µM (active); in experiment [8], 1.32 µM (active).

`CCOC(=O)O[C@]1(C(=O)OCCl)CC[C@@H]2[C@H]3CCC4=CC(=O)C=C[C@]4(C)[C@@H]3[C@@H](O)C[C@@]21C`: the Potency entry in experiment [1], in experiment [11], in experiment [13], in experiment [14], in experiment [4] and in experiment [5] was “inactive” each time. Further, the Potency result in experiment [6], in experiment [9] and in [10] was “inactive” in each case. For the same compound, the viability (% of DMSO) in [18] was 78.2% (active). For the same compound, in experiment [12], the Potency is 0.526 µM (active).

Regarding `Cc1c[nH]c(C=C2C(=O)Nc3ccccc32)c1CCC(=O)O`, the Potency result in [1] and in experiment [10] was “inactive” throughout. Moreover, in [2], the Potency is 18.7 µM (active).

Turning to `Cc1ccc(/C=N/NC(=O)c2ccccc2Oc2ccccc2)o1`, the values for the Potency in experiment [13], in [14] and in [16] were 23.5 µM (active), 16.6 µM (active) and 16.6 µM (active), respectively.

For the compound `O=C1NC(=O)C(=Cc2cccc(C(F)(F)F)c2)S1`, the Potency in [18] is 26.4 µM (active); in [15] it was 20.9 µM (active); in experiment [19] it was 8.33 µM (active). In experiment [9], the Potency result is “inactive”.

As to `CCNc1cc(NC2CCC(O)CC2)nc(Nc2ccc3c(ccn3Cc3ccccc3)c2)n1` (centres undefined), the Potency in [13] is 20.9 µM (active); in experiment [14], 16.6 µM (active); in [4] it was 18.7 µM (active); in [12], 18.7 µM (active); in experiment [5], 16.6 µM (active); in [16], 37.2 µM (active).
